Active and inactive are the calls of the source. Rule for the calls: active = hit-call score of the fitted dose curve at least 0.9, where 1 is the maximum; inactive = score below 0.9.

Test [1] can be described thus: ATG_E_Box_CIS: Attagene CIS-FACTORIAL HepG2 Assay for human Enhancer Box (E-box) (AID 2282936). The note with it: HepG2 E-box cis-reporter transcription, actives raise or lower the signal. The essentials:
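Endogenous transcription factor activity was sensed in human HepG2 liver cells through transfected cis-promoter reporter units. After 24 h of dosing, total RNA was reverse-transcribed and reporter cDNA resolved by capillary electrophoresis.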

A short description of test [2]: ATG_M_61_CIS: Attagene CIS-FACTORIAL HepG2 Assay for M61 Transcription Factor (Internal Marker) (AID 2282937). To be noted: HepG2 Attagene CIS-FACTORIAL M61 internal marker reporter; actives raise or lower the signal. In short, it runs like this:
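Multiplexed reporter mRNA assay, HepG2 human hepatoma cells, 24 h treatment. Signal: FAM-labelled, HpaI-digested RT-PCR fragments by CE. Fit: bidirectional, baseline DMSO.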

The nature of test [3]: ATG_EGR_CIS: Attagene CIS-FACTORIAL HepG2 Assay for human Early Growth Response 1 (EGR1) (AID 2282938). To be noted: HepG2 Attagene CIS-FACTORIAL EGR reporter mRNA; actives raise or lower the signal. In short, it runs like this:
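Multiplexed cis-reporter system in human hepatoma HepG2 cells, transiently transfected. Cells are dosed for 24 h; reporter transcripts are amplified, fluorescently tagged and sized by capillary electrophoresis, with DMSO as negative control.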

A short description of test [4]: ATG_M_19_CIS: Attagene CIS-FACTORIAL HepG2 Assay for M19 Transcription Factor (Internal Marker) (AID 2282939). To be noted: HepG2 Attagene CIS-FACTORIAL M19 internal marker reporter; actives raise or lower the signal. In short, it runs like this:
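Transfect HepG2 with MRTU reporter library → dose chemical, 24 h → isolate total RNA, reverse-transcribe with oligo(dT) → PCR, 6-FAM label, HpaI cut (2 h, 37 C) → capillary electrophoresis. Bidirectional fit vs DMSO.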

Test [5] is described as follows: ATG_ERE_CIS: Attagene CIS-FACTORIAL HepG2 Assay for Estrogen Response Element (ERE) (AID 2282940). To be noted: HepG2 ERE cis-reporter, Attagene RNA transcript; actives raise or lower the signal. In short, it runs like this: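 Transient MRTU transfection of human HepG2; cis-element promoters; 24 h dosing; total RNA → RT (oligo dT) → PCR → 6-FAM primer extension → HpaI digest → CE fluorescence. Bidirectional fit, DMSO baseline.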

A short description of test [6]: ATG_Ets_CIS: Attagene CIS-FACTORIAL HepG2 Assay for human Erythroblast Transformation Specific (ETS) (AID 2282941). To be noted: HepG2 ETS cis-reporter transcription, actives raise or lower the signal. In short, it runs like this: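 Multiplexed reporter transcript profiling: HepG2, 24 h treatment, total RNA to cDNA, PCR, 6-FAM labelling, HpaI cut, capillary electrophoresis. Gain- or loss-of-signal fitted against DMSO.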

In test [7] the target is Hepatocyte nuclear factor 3-beta (Homo sapiens) (UniProt Q9Y261). Description: ATG_FoxA2_CIS: Attagene CIS-FACTORIAL HepG2 Assay for human Forkhead box A2 (FOXA2) (AID 2282942). The note with it: HepG2 cis-reporter transcription factor activity, 24 h; actives raise or lower the signal. The essentials:
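Multiplexed cis-element reporter assay in transiently transfected HepG2. Twenty-four hours post-dosing, RNA was reverse-transcribed, amplified, FAM-labelled, HpaI-digested and separated by CE. Activity gain or loss relative to DMSO.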

A short description of test [8]: ATG_FoxO_CIS: Attagene CIS-FACTORIAL HepG2 Assay for human Forkhead box O (FoxO) (AID 2282943). To be noted: HepG2 Attagene cis-reporter, FoxO element, mRNA; actives raise or lower the signal. In short, it runs like this: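 24 h chemical exposure, HepG2 with transient cis-MRTU transfection. RNA extraction, oligo(dT) RT, reporter-specific PCR, primer-extension labelling, HpaI digestion, CE fragment analysis; bidirectional fit, DMSO baseline.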

Test [9] is described as follows: ATG_GATA_CIS: Attagene CIS-FACTORIAL HepG2 Assay for human GATA Binding Protein (AID 2282944). To be noted: HepG2 GATA cis-element reporter, Attagene multiplex mRNA; actives raise or lower the signal. The essentials: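 Transient MRTU transfection, HepG2, 24 h compound exposure. Total RNA → oligo(dT) RT → PCR → 6-FAM primer extension → HpaI cut → CE. Bidirectional fit vs DMSO.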

Test [10] is described as follows: ATG_GLI_CIS: Attagene CIS-FACTORIAL HepG2 Assay for human Zinc Finger Protein GLI1 (AID 2282945). To be noted: HepG2, Attagene cis-factorial reporter mRNA, GLI element; actives raise or lower the signal. The essentials: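 HepG2 cells transiently transfected with cis-promoter multiplexed reporter units report endogenous transcription factor activity. After 24 h chemical exposure, reporter mRNA was quantified by RT-PCR, 6-FAM labelling, HpaI digestion and capillary electrophoresis, with bidirectional fitting against DMSO.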

Test [11] deals with Bile acid receptor (Homo sapiens) (UniProt Q96RI1). Description: ATG_IR1_CIS: Attagene CIS-FACTORIAL HepG2 Assay for human Nuclear Receptor Subfamily 1 Group H Member 4 (NR1H4), IR1 submotif (AID 2282946). To be noted: IR1 reporter transcription, actives raise or lower the signal. In short, it runs like this:
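Readout: reporter transcript levels by RT-PCR with fluorescent capillary electrophoresis, from HepG2 cells transiently transfected with multiplexed cis-regulated reporters and dosed 24 h. Gain- or loss-of-signal fitted versus DMSO negative control.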

Test [12] can be described thus: ATG_ISRE_CIS: Attagene CIS-FACTORIAL HepG2 Assay for human Interferon Regulatory Factor 1 (IRF1) binding to an Interferon-Stimulated Response Element (ISRE) (AID 2282948). To be noted: HepG2 ISRE cis-reporter (Attagene), mRNA transcription readout; actives raise or lower the signal. In short, it runs like this: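 Signal reflects induction or loss of ISRE-linked reporter mRNA in transiently transfected HepG2 cells after a 24 h treatment, detected by fluorescent RT-PCR fragments on capillary electrophoresis and normalised to DMSO.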

The nature of test [13]: ATG_M_32_CIS: Attagene CIS-FACTORIAL HepG2 Assay for M32 Transcription Factor (Internal Marker) (AID 2282949).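 Note: background control marker of the multiplexed CIS panel rather than a real target.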 The note with it: HepG2 Attagene cis-factorial M32 reporter, mRNA; actives raise or lower the signal. In short, it runs like this: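 HepG2 human liver cells transiently transfected with cis-promoter-driven multiple reporter transcription units, dosed 24 h. Reporter mRNA quantified by RT-PCR, FAM-labelled primer extension, HpaI digest and capillary electrophoresis; bidirectional fit versus DMSO baseline.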

A short description of test [14]: ATG_M_06_CIS: Attagene CIS-FACTORIAL HepG2 Assay for M06 Transcription Factor (Internal Marker) (AID 2282950). The note with it: HepG2 Attagene CIS-FACTORIAL M06 internal marker reporter; actives raise or lower the signal. The essentials:
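Read-out is fluorescence of labelled reporter cDNA fragments resolved by capillary electrophoresis after RT-PCR. Cells: HepG2 carrying transfected cis-promoter reporter units, treated 24 h. Gain or loss of signal fitted relative to DMSO.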

Test [15] addresses Hypoxia-inducible factor 1-alpha (Homo sapiens) (UniProt Q16665). Description: ATG_HIF1a_CIS: Attagene CIS-FACTORIAL HepG2 Assay for human Hypoxia Inducible Factor 1 (HIF1A) (AID 2282951). The note with it: HepG2 Attagene cis-factorial HIF1a reporter transcription; actives raise or lower the signal. In short, it runs like this:
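Cis-element reporter constructs were transiently transfected into HepG2 cells, which were treated for 24 h; reporter RNA was reverse-transcribed, amplified, labelled and resolved by capillary electrophoresis.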

Test [16] concerns the target Hepatocyte nuclear factor 6 (Homo sapiens) (UniProt Q9UBC0). Description: ATG_HNF6_CIS: Attagene CIS-FACTORIAL HepG2 Assay for human Hepatocyte Nuclear Factor 6 (HNF6) (AID 2282952). To be noted: HepG2 Attagene cis-factorial HNF6 reporter transcription; actives raise or lower the signal. The essentials: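 First, HepG2 cells were transfected with the multiplexed cis reporter library and dosed with chemical for 24 h. Next, RNA was reverse-transcribed, PCR-amplified and fluorescently labelled. Finally, HpaI-digested fragments were read by capillary electrophoresis.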

Test [17] in a line: ATG_MRE_CIS: Attagene CIS-FACTORIAL HepG2 Assay for human Metal Responsive Element (MRE) (AID 2282954). The note with it: HepG2 MRE cis-reporter transcription, Attagene multiplex; actives raise or lower the signal. The essentials: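 Cells were transfected with cis-promoter reporter transcription units, then dosed for 24 h. RNA was reverse-transcribed, amplified, fluorescently labelled and resolved by capillary electrophoresis, and activity was fitted in both directions relative to DMSO.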

The nature of test [18]: ATG_PBREM_CIS: Attagene CIS-FACTORIAL HepG2 Assay for human Phenobarbital-responsive Enhancer Module (PBREM) (AID 2282955). To be noted: HepG2 PBREM cis-reporter, Attagene multiplexed transcription; actives raise or lower the signal. The essentials:
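Multiplexed cis-reporter readout in human hepatoma HepG2 cells; PBREM-regulated transcript quantified after 24 h exposure by fluorescent RT-PCR fragment analysis. Signal changes up or down fitted relative to DMSO.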

In test [19] the target is Heat shock factor protein 1 (Homo sapiens) (UniProt Q00613). Description: ATG_HSE_CIS: Attagene CIS-FACTORIAL HepG2 Assay for human Heat Shock Transcription Factor 1 (HSE) (AID 2282953). To be noted: HepG2 HSE cis-reporter, Attagene RNA transcription; actives raise or lower the signal. In short, it runs like this:
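HepG2, transient MRTU transfection, cis-promoter reporters (endogenous TF activity). 24 h compound. RNA → oligo(dT) RT → PCR → 6-FAM primer extension → HpaI cut → CE. Bidirectional fit vs DMSO.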

Test [20] is described as follows: ATG_GRE_CIS: Attagene CIS-FACTORIAL HepG2 Assay for human Glucocorticoid Response Elements (GRE) (AID 2282947). The note with it: HepG2 GRE cis-reporter, Attagene multiplex mRNA; actives raise or lower the signal. The essentials:
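Cells (HepG2) bearing transfected cis-promoter reporter transcription units were treated with chemical for 24 hours. Reporter mRNA was measured via RT-PCR with capillary electrophoresis, and activity was fitted in both directions relative to DMSO.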

Chain of Hepatocyte nuclear factor 6 (Homo sapiens) (Q9UBC0 whole entry, looked up, the tested form may be a part): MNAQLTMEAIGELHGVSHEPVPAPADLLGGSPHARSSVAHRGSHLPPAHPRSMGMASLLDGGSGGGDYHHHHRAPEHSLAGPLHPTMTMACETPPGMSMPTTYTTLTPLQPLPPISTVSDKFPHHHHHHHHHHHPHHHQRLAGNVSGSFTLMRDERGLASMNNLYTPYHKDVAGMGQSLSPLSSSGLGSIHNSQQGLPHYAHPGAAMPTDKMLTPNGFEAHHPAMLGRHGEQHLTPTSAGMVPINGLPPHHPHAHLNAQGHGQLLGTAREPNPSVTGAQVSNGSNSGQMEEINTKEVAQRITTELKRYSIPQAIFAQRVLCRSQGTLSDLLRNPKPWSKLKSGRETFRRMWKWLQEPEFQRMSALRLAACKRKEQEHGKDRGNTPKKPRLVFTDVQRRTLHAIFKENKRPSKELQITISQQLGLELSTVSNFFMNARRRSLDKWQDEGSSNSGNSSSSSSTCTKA
Chain of Bile acid receptor (Homo sapiens) (Q96RI1 whole entry, looked up): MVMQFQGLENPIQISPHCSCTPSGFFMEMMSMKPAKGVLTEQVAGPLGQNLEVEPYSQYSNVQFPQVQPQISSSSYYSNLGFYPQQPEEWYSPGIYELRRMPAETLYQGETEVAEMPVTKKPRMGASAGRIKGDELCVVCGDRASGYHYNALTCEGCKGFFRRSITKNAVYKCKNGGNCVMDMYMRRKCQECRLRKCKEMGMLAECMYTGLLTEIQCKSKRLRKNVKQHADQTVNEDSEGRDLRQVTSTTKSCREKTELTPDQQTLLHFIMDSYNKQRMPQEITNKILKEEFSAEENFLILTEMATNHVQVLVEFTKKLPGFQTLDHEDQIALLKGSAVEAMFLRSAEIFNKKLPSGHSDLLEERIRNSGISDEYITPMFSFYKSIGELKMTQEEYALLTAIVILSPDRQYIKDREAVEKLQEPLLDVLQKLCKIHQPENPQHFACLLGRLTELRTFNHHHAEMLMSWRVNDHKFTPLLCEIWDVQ
Chain of Hypoxia-inducible factor 1-alpha (Homo sapiens) (Q16665 whole entry, looked up): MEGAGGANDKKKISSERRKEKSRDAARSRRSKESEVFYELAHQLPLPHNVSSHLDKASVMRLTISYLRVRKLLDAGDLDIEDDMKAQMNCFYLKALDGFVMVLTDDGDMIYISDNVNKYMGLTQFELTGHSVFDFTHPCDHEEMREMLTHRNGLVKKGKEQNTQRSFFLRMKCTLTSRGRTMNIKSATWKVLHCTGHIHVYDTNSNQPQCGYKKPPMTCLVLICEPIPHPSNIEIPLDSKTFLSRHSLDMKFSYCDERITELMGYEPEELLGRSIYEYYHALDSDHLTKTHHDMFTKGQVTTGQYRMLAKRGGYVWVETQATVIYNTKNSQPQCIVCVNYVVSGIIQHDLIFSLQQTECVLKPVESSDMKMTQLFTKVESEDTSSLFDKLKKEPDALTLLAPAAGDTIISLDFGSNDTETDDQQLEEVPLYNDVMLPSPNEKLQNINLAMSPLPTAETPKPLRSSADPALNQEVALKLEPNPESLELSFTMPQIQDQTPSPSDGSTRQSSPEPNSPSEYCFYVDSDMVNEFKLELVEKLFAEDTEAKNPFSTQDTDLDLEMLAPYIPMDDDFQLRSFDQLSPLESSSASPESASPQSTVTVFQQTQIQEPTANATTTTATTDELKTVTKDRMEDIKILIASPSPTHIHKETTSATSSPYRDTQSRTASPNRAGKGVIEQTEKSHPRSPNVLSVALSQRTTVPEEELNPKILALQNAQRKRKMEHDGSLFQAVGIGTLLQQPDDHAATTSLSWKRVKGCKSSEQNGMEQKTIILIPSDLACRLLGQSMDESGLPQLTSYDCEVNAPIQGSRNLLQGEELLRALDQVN
Chain of Heat shock factor protein 1 (Homo sapiens) (Q00613 whole entry, looked up): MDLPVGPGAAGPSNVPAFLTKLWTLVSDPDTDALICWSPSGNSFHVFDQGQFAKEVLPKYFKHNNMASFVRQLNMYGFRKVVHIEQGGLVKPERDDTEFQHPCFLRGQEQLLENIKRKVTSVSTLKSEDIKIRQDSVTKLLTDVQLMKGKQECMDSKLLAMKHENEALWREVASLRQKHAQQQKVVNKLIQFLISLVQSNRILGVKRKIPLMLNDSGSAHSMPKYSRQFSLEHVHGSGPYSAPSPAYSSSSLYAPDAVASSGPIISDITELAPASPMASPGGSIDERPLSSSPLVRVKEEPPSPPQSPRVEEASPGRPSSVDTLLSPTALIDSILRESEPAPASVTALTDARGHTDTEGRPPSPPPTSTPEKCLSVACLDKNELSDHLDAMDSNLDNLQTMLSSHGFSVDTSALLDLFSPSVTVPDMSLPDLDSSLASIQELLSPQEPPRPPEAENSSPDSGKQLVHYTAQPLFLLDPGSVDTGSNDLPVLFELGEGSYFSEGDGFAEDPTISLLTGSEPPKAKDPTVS
Chain of Hepatocyte nuclear factor 3-beta (Homo sapiens) (Q9Y261 whole entry, looked up): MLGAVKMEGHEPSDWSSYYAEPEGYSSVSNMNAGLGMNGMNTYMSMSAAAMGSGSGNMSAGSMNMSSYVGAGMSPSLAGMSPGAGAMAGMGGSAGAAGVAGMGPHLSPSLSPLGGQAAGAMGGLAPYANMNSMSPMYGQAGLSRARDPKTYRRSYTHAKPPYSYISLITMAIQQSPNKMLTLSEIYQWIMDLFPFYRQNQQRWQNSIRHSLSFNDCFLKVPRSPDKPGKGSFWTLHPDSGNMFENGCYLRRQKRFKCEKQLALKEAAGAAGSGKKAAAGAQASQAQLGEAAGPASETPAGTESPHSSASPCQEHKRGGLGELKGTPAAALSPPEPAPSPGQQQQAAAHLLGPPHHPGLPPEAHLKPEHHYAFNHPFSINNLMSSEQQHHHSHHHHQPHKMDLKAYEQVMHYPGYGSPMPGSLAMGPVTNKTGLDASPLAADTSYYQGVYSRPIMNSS

The term AC50 denotes the midpoint of the concentration-response curve, whichever way the signal moves. For the molecule `O=C1CCCCCN1SSN1CCCCCC1=O`, the AC50 is 182 µM (active) in [1]; 162 µM (active) in test [3]; 155 µM (active) in test [10]; 167 µM (active) in test [12]; 165 µM (active) in [17]. For the same molecule, the result in [2], in [4], in test [5], in test [6], in [7] and in test [8] was inactive. Moreover, the molecule was classed as inactive in test [9], in [11], in [13], in test [14], in [15] and in test [16]. Moreover, the outcome in test [18] was inactive.

As to `C=C(C)C(=O)OCC(C)C`, the outcome in test [1], in test [2], in test [3], in test [4], in test [5] and in [6] was inactive. For the same molecule, the molecule was classed as inactive in [7], in [8], in test [9], in test [10], in [11] and in test [12]. Besides, the call in test [13], in test [14], in test [15], in test [16], in test [19] and in test [17] was inactive.

On to `O=[N+]([O-])C1(Br)COCOC1`, for which the AC50 is 61 µM (active) in [1], 52.5 µM (active) in test [12] and 58.8 µM (active) in [19]. Further, the outcome in test [2], in test [3], in test [4], in [5], in test [6] and in [7] was inactive. Also, the call in test [8], in test [9], in test [10], in [11], in [20] and in [14] was inactive. For the same molecule, the molecule was classed as inactive in test [15], in test [16], in test [17] and in [18].

For `COc1cc(NC(=O)CC(C)=O)c(OC)cc1Cl`, the result in [1], in [2], in test [3], in test [4], in [5] and in test [6] was inactive. For the same molecule, the call in test [7], in [8], in test [9], in [10], in test [20] and in [12] was inactive. In addition, the molecule was called inactive in [13], in test [14], in test [15], in test [16], in [19] and in [17]. In addition, the result in [18] was inactive.

As to `CCc1ccc2c(c1)C(=O)c1ccccc1C2=O`, the outcome in test [1], in [2], in test [3], in test [4], in [5] and in [6] was inactive. Also, the outcome in [7], in [8], in test [9], in test [10], in test [20] and in [12] was inactive. In addition, the molecule was called inactive in test [13], in test [14], in [15], in test [16], in test [19] and in test [17]. The outcome in test [18] was inactive.

Consider `C=CCCCCCCCCC(=O)OCCCC`, for which the outcome in [1], in test [2], in [3], in [4], in [5] and in [6] was inactive. Also, the call in [7], in test [8], in test [9], in test [10], in test [11] and in test [12] was inactive. The molecule was called inactive in test [13], in test [14], in [15], in test [16], in [17] and in test [18].

In the case of `CC(C)c1ccc2cc(C(C)C)ccc2c1`, the outcome in test [1], in [2], in test [3], in [4], in test [5] and in [6] was inactive. Further, the result in test [7], in test [8], in test [9], in [10], in [20] and in [12] was inactive. The molecule was called inactive in test [13], in [14], in [15], in test [16], in [19] and in test [17].

For the origin of these results see PubChem BioAssay (EPA / NIEHS).
